Source: PubChem BioAssay AID1159580 (chemical genetic matrix, 2015)
Among all 5,500 compounds or so, about 2,000 (36%) were called active. Roughly 18% stayed inconclusive and do not appear here. Rule as the data show it: active = normalized growth mostly below about 0.91 (no sharp cut-off); inconclusive = no clear call, values can overlap the other calls; inactive = mostly above about 0.92. The list shows a part of the results.

Assay: chemical genetic growth profiling, strain panel (AID 1159580);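 also: tested at 20 µM; growth read once vehicle control cultures reached saturation at 30 °C; 1 = growth at the plate median or of vehicle wells; lower values mean less growth of the strain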
Details: growth OD

Measured: normalized growth

Cc1nnc(NS(=O)(=O)c2ccc(N)cc2)s1
inactive: S. cerevisiae deletion strains, locus YKL009W, strain mrt4, stronger effect = lower value 1.05 | S. cerevisiae deletion strains, locus YKL068W, stronger effect = lower value 0.996 | S. cerevisiae deletion strains, locus YKL085W, strain MDH1 (second series), stronger effect = lower value 0.998 | S. cerevisiae deletion strains, locus YKL085W, strain MDH1, stronger effect = lower value 0.998 | S. cerevisiae deletion strains, locus YKL160W, strain elf1, stronger effect = lower value 1.01 | S. cerevisiae deletion strains, locus YKL190W, strain CNB1, stronger effect = lower value 1.02 | S. cerevisiae deletion strains, locus YKR001C, strain vps1, stronger effect = lower value 1.02 | S. cerevisiae deletion strains, locus YKR026C, strain gcn3, stronger effect = lower value 1.01 | S. cerevisiae deletion strains, locus YKR091W, strain srl3, stronger effect = lower value 0.99 | S. cerevisiae deletion strains, locus YLL001W, strain dnm1, stronger effect = lower value 0.995 | S. cerevisiae deletion strains, locus YLL026W, stronger effect = lower value 0.998 | S. cerevisiae deletion strains, locus YLL041C, strain sdh2, stronger effect = lower value 1 | S. cerevisiae deletion strains, locus YLR027C, strain aat2, stronger effect = lower value 1.01 | S. cerevisiae deletion strains, locus YLR039C, strain RIC1, stronger effect = lower value 1.09 | S. cerevisiae deletion strains, locus YLR058C, strain SHM2, stronger effect = lower value 1.01 | S. cerevisiae deletion strains, locus YLR102C, strain apc9, stronger effect = lower value 0.985 | S. cerevisiae deletion strains, locus YLR113W, strain HOG1, stronger effect = lower value 0.966 | S. cerevisiae deletion strains, locus YLR221C, strain rsa3, stronger effect = lower value 1.01 | S. cerevisiae deletion strains, locus YLR258W, strain gsy2, stronger effect = lower value 0.997 | S. cerevisiae deletion strains, locus YLR262C, strain YPT6 (second series), stronger effect = lower value 0.99 | S. cerevisiae deletion strains, locus YLR262C, strain YPT6, stronger effect = lower value 1.07 | S. cerevisiae deletion strains, locus YLR268W, strain sec22, stronger effect = lower value 1.04 | S. cerevisiae deletion strains, locus YLR320W, strain mms22, stronger effect = lower value 0.99 | S. cerevisiae deletion strains, locus YLR330W, strain CHS5, stronger effect = lower value 1.01 | S. cerevisiae deletion strains, locus YLR342W, strain FKS1 (second series), stronger effect = lower value 1.04 | S. cerevisiae deletion strains, locus YLR342W, strain FKS1, stronger effect = lower value 0.996 | S. cerevisiae deletion strains, locus YLR357W, strain rsc2, stronger effect = lower value 1.03 | S. cerevisiae deletion strains, locus YLR370C, strain arc18, stronger effect = lower value 1.01 | S. cerevisiae deletion strains, locus YLR371W, strain rom2, stronger effect = lower value 0.984 | S. cerevisiae deletion strains, locus YLR384C, strain iki3, stronger effect = lower value 1 | S. cerevisiae deletion strains, locus YLR418C, strain cdc73, stronger effect = lower value 1.04 | S. cerevisiae deletion strains, locus YML016C, strain PPZ1, stronger effect = lower value 1.01 | S. cerevisiae deletion strains, locus YML032C, strain rad52, stronger effect = lower value 1.01 | S. cerevisiae deletion strains, locus YML120C, strain ndi1, stronger effect = lower value 0.987 | S. cerevisiae deletion strains, locus YML124C, strain tub3, stronger effect = lower value 1 | S. cerevisiae deletion strains, locus YMR058W, strain fet3, stronger effect = lower value 0.998 | S. cerevisiae deletion strains, locus YMR078C, strain ctf18, stronger effect = lower value 0.991 | S. cerevisiae deletion strains, locus YMR125W, strain sto1, stronger effect = lower value 0.998 | S. cerevisiae deletion strains, locus YMR129W, stronger effect = lower value 1.01 | S. cerevisiae deletion strains, locus YMR205C, strain PFK2, stronger effect = lower value 1 | S. cerevisiae deletion strains, locus YMR223W, strain ubp8, stronger effect = lower value 0.997 | S. cerevisiae deletion strains, locus YMR231W, strain pep5, stronger effect = lower value 1 | S. cerevisiae deletion strains, locus YMR263W, strain SAP30, stronger effect = lower value 1.01 | S. cerevisiae deletion strains, locus YMR307W, strain GAS1, stronger effect = lower value 0.987 | S. cerevisiae deletion strains, locus YNL067W, strain RPL9B, stronger effect = lower value 1.02 | S. cerevisiae deletion strains, locus YNL071W, strain lat1, stronger effect = lower value 0.993 | S. cerevisiae deletion strains, locus YNL128W, strain TEP1, stronger effect = lower value 1.03 | S. cerevisiae deletion strains, locus YNL153C, strain GIM3, stronger effect = lower value 1.01 | S. cerevisiae deletion strains, locus YNL183C, strain NPR1, stronger effect = lower value 0.953 | S. cerevisiae deletion strains, locus YNL209W, strain ssb2, stronger effect = lower value 1.01 | S. cerevisiae deletion strains, locus YNL233W, strain BNI4, stronger effect = lower value 1.01 | S. cerevisiae deletion strains, locus YNL248C, strain rpa49, stronger effect = lower value 1.01 | S. cerevisiae deletion strains, locus YNL250W, strain rad50, stronger effect = lower value 1.01 | S. cerevisiae deletion strains, locus YNL271C, strain bni1, stronger effect = lower value 1 | S. cerevisiae deletion strains, locus YNL298W, strain CLA4, stronger effect = lower value 1.03 | S. cerevisiae deletion strains, locus YNL307C, strain MCK1, stronger effect = lower value 1 | S. cerevisiae deletion strains, locus YNL322C, strain KRE1 (second series), stronger effect = lower value 0.999 | S. cerevisiae deletion strains, locus YNR049C, strain mso1, stronger effect = lower value 1 | S. cerevisiae deletion strains, locus YNR052C, strain pop2, stronger effect = lower value 0.989 | S. cerevisiae deletion strains, locus YOL006C, strain TOP1, stronger effect = lower value 1.04 | S. cerevisiae deletion strains, locus YOL012C, strain htz1 0.962 | S. cerevisiae deletion strains, locus YOL147C, strain pex11, stronger effect = lower value 0.986 | S. cerevisiae deletion strains, locus YOR001W, strain rrp6, stronger effect = lower value 1 | S. cerevisiae deletion strains, locus YOR061W, strain CKA2, stronger effect = lower value 1.01 | S. cerevisiae deletion strains, locus YOR069W, strain VPS5, stronger effect = lower value 1.01 | S. cerevisiae deletion strains, locus YOR070C, strain gyp1, stronger effect = lower value 1.01 | S. cerevisiae deletion strains, locus YOR080W, strain dia2, stronger effect = lower value 1 | S. cerevisiae deletion strains, locus YOR083W, strain WHI5, stronger effect = lower value 0.978 | S. cerevisiae deletion strains, locus YOR106W, strain vam3, stronger effect = lower value 1.02 | S. cerevisiae deletion strains, locus YOR136W, strain idh2, stronger effect = lower value 0.992 | S. cerevisiae deletion strains, locus YOR144C, strain elg1, stronger effect = lower value 0.992 | S. cerevisiae deletion strains, locus YOR184W, strain ser1, stronger effect = lower value 1.01 | S. cerevisiae deletion strains, locus YOR231W, strain MKK1, stronger effect = lower value 1.01 | S. cerevisiae deletion strains, locus YOR265W, strain rbl2, stronger effect = lower value 1 | S. cerevisiae deletion strains, locus YOR270C, strain vph1, stronger effect = lower value 1.02 | S. cerevisiae deletion strains, locus YOR290C, strain snf2, stronger effect = lower value 1 | S. cerevisiae deletion strains, locus YOR316C, strain cot1, stronger effect = lower value 0.99 | S. cerevisiae deletion strains, locus YPL051W, strain arl3, stronger effect = lower value 1 | S. cerevisiae deletion strains, locus YPL078C, strain atp4, stronger effect = lower value 0.999 | S. cerevisiae deletion strains, locus YPL106C, strain sse1, stronger effect = lower value 1.02 | S. cerevisiae deletion strains, locus YPL240C, strain hsp82, stronger effect = lower value 1.02 | S. cerevisiae deletion strains, locus YPL241C, strain CIN2, stronger effect = lower value 1.01 | S. cerevisiae deletion strains, locus YPL256C, strain CLN2, stronger effect = lower value 0.979 | S. cerevisiae deletion strains, locus YPR119W, strain clb2, stronger effect = lower value 0.989 | S. cerevisiae deletion strains, locus YPR141C, strain kar3, stronger effect = lower value 1.01 | S. cerevisiae deletion strains, locus YPR163C, strain tif3, stronger effect = lower value 0.992 | S. cerevisiae deletion strains, locus YPR167C, strain met16, stronger effect = lower value 0.997 | S. cerevisiae deletion strains, strain wtn01, stronger effect = lower value 1.02 | S. cerevisiae strains, strain wild type, stronger effect = lower value 1.01
